# Several values for one entry are separate records, joined by “and”; a condition that tells them apart may be missing. Equal entries are not always repeated. Where two headings read alike, the source gives them in different places.
# What was measured:
# MYO3B = settings: concentration: 1 μM, replicates: in singlicate; n = 1
# NDR1 = test system: T1, NDR1; settings: concentration: 1 μM, replicates: in singlicate, n = 1
# T1 construct: gene STK38
# NDR2 = settings: concentration: 1 μM, replicates: in singlicate, n = 1
# NEK10 = settings: concentration: 1 μM, replicates: in singlicate, n = 1
# NEK11 = settings: concentration: 1 μM, replicates: in singlicate, n = 1
# NEK1 = settings: concentration: 1 μM, replicates: in singlicate, n = 1
# NEK2 = settings: concentration: 1 μM, replicates: in singlicate; n = 1
# NEK3 = settings: concentration: 1 μM, replicates: in singlicate, n = 1
# NEK4 = settings: concentration: 1 μM, replicates: in singlicate; n = 1
# NEK5 = settings: concentration: 1 μM, replicates: in singlicate, n = 1
# NEK6 = settings: concentration: 1 μM, replicates: in singlicate, n = 1
# NEK7 = settings: concentration: 1 μM, replicates: in singlicate; n = 1
# NEK9 = settings: concentration: 1 μM, replicates: in singlicate, n = 1
# NIK = test system: T2, NIK; settings: concentration: 1 μM, replicates: in singlicate, n = 1
# T2 construct: gene MAP3K14
# NIM1 = test system: T3, NIM1; settings: concentration: 1 μM, replicates: in singlicate, n = 1
# T3 construct: gene MGC42105
# NLK = settings: concentration: 1 μM, replicates: in singlicate; n = 1
# OSR1 = test system: T4, OSR1; settings: concentration: 1 μM, replicates: in singlicate, n = 1
# T4 construct: gene OXSR1
# PAK1 = settings: concentration: 1 μM, replicates: in singlicate, n = 1
# PAK2 = settings: concentration: 1 μM, replicates: in singlicate, n = 1
# PAK3 = settings: concentration: 1 μM, replicates: in singlicate, n = 1
# 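Also: KINOMEscan kinase panel screen.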
structure (smiles),measurement,setting,value
Fc1ccc(-c2ncn(CCCN3CCOCC3)c2-c2ccccn2)cc1 [SB-211742],%Inh,MYO3B,10%
same,%Inh,NDR1,13%
same,%Inh,NDR2,0%
same,%Inh,NEK10,0%
same,%Inh,NEK11,0%
same,%Inh,NEK1,0%
same,%Inh,NEK2,7%
same,%Inh,NEK3,28%
same,%Inh,NEK4,0%
same,%Inh,NEK5,16%
same,%Inh,NEK6,15%
same,%Inh,NEK7,0%
same,%Inh,NEK9,0%
same,%Inh,NIK,0%
same,%Inh,NIM1,0%
same,%Inh,NLK,0%
same,%Inh,OSR1,0%
same,%Inh,PAK1,0%
same,%Inh,PAK2,0%
same,%Inh,PAK3,0%
c1ccc(-c2n[nH]cc2-c2ccnc3ccccc23)nc1 [GW271431],%Inh,MYO3B,0%
same,%Inh,NDR1,17%
same,%Inh,NDR2,0%
same,%Inh,NEK10,8%
same,%Inh,NEK11,0%
same,%Inh,NEK1,0%
same,%Inh,NEK2,2%
same,%Inh,NEK3,14%
same,%Inh,NEK4,3%
same,%Inh,NEK5,22%
same,%Inh,NEK6,0%
same,%Inh,NEK7,0%
same,%Inh,NEK9,58%
same,%Inh,NIK,4%
same,%Inh,NIM1,21%
same,%Inh,NLK,58%
same,%Inh,OSR1,13%
same,%Inh,PAK1,16%
same,%Inh,PAK2,20%
same,%Inh,PAK3,6%
CNc1ncnc2[nH]ncc12 [SKF-18355],%Inh,MYO3B,34%
same,%Inh,NDR1,46%
same,%Inh,NDR2,23%
same,%Inh,NEK10,16%
same,%Inh,NEK11,0%
same,%Inh,NEK1,0%
same,%Inh,NEK2,0%
same,%Inh,NEK3,26%
same,%Inh,NEK4,0%
same,%Inh,NEK5,0%
same,%Inh,NEK6,0%
same,%Inh,NEK7,0%
same,%Inh,NEK9,0%
same,%Inh,NIK,31%
same,%Inh,NIM1,21%
same,%Inh,NLK,0%
same,%Inh,OSR1,0%
same,%Inh,PAK1,0%
same,%Inh,PAK2,43%
same,%Inh,PAK3,0%
NCCNS(=O)(=O)c1ccc(-c2ccnc3[nH]ccc23)cc1 [GSK977617],%Inh,MYO3B,0%
same,%Inh,NDR1; 1 µM,70% and 58%
same,%Inh,NDR2; 1 µM,77% and 60%
same,%Inh,NEK10; 1 µM,69% and 53%
same,%Inh,NEK11; 1 µM,24% and 0%
same,%Inh,NEK1; 1 µM,62% and 44%
same,%Inh,NEK2,0%
same,%Inh,NEK3; 1 µM,14% and 0%
same,%Inh,NEK4,0%
same,%Inh,NEK5; 1 µM,44% and 25%
same,%Inh,NEK6; 1 µM,4% and 0%
same,%Inh,NEK7,0%
same,%Inh,NEK9; 1 µM,22% and 16%
same,%Inh,NIK; 1 µM,19% and 7%
same,%Inh,NIM1; 1 µM,0% and 26%
same,%Inh,NLK,0%
same,%Inh,OSR1; 1 µM,63% and 52%
same,%Inh,PAK1; 1 µM,66% and 43%
same,%Inh,PAK2; 1 µM,65% and 41%
same,%Inh,PAK3; 1 µM,90.6% and 78%
COC(=O)Nc1nc2cc(Oc3ccc(NC(=O)Nc4cc(F)ccc4F)cc3)ccc2[nH]1.Cl [GW701424],%Inh,MYO3B,0%
same,%Inh,NDR1,26%
same,%Inh,NDR2,0%
same,%Inh,NEK10,8%
same,%Inh,NEK11,7%
same,%Inh,NEK1,0%
same,%Inh,NEK2,0%
same,%Inh,NEK3,0%
same,%Inh,NEK4,0%
same,%Inh,NEK5,3%
same,%Inh,NEK6,0%
same,%Inh,NEK7,0%
same,%Inh,NEK9,0%
same,%Inh,NIK,44%
same,%Inh,NIM1,30%
same,%Inh,NLK,10%
same,%Inh,OSR1,14%
same,%Inh,PAK1,0%
same,%Inh,PAK2,0%
same,%Inh,PAK3,0%
COc1ccc(CNC(=O)NC2CCN(c3ccnc(Nc4ccc(OC)cc4)n3)C2)cc1 (stereo not drawn) [GSK1379727],%Inh,MYO3B,0%
same,%Inh,NDR1,0%
same,%Inh,NDR2,42%
same,%Inh,NEK10,15%
same,%Inh,NEK11,11%
same,%Inh,NEK1,0%
same,%Inh,NEK2,0%
same,%Inh,NEK3,8%
same,%Inh,NEK4,12%
same,%Inh,NEK5,13%
same,%Inh,NEK6,0%
same,%Inh,NEK7,0%
same,%Inh,NEK9,6%
same,%Inh,NIK,17%
same,%Inh,NIM1,33%
same,%Inh,NLK,24%
same,%Inh,OSR1,0%
same,%Inh,PAK1,0%
same,%Inh,PAK2,0%
same,%Inh,PAK3,0%
Cc1c(Cn2c(C)nn3c(=O)cc(N4CCOC(C)C4)nc23)cccc1C(F)(F)F (stereo not drawn) [GSK2344444],%Inh,MYO3B,0%
same,%Inh,NDR1,0%
same,%Inh,NDR2,0%
same,%Inh,NEK10,2%
same,%Inh,NEK11,0%
same,%Inh,NEK1,0%
same,%Inh,NEK2,3%
same,%Inh,NEK3,0%
same,%Inh,NEK4,22%
same,%Inh,NEK5,0%
same,%Inh,NEK6,0%
same,%Inh,NEK7,1%
same,%Inh,NEK9,14%
same,%Inh,NIK,12%
same,%Inh,NIM1,3%
same,%Inh,NLK,0%
same,%Inh,OSR1,23%
same,%Inh,PAK1,0%
same,%Inh,PAK2,0%
same,%Inh,PAK3,20%
O=C(Nc1n[nH]c2cc(-c3cccc(F)c3)ccc12)C1CC1 [SB-735464],%Inh,MYO3B,0%
same,%Inh,NDR1,25%
same,%Inh,NDR2,11%
same,%Inh,NEK10,0%
same,%Inh,NEK11,37%
same,%Inh,NEK1,0%
same,%Inh,NEK2,0%
same,%Inh,NEK3,23%
same,%Inh,NEK4,14%
same,%Inh,NEK5,0%
same,%Inh,NEK6,3%
same,%Inh,NEK7,0%
same,%Inh,NEK9,0%
same,%Inh,NIK,9%
same,%Inh,NIM1,12%
same,%Inh,NLK,86%
same,%Inh,OSR1,0%
same,%Inh,PAK1,0%
same,%Inh,PAK2,30%
same,%Inh,PAK3,44%
Nc1nc(-c2ccc3c(N)n[nH]c3c2)cc(N2CCCC2)n1 [GSK2227430],%Inh,MYO3B,7%
same,%Inh,NDR1,14%
same,%Inh,NDR2,0%
same,%Inh,NEK10,0%
same,%Inh,NEK11,0%
same,%Inh,NEK1,12%
same,%Inh,NEK2,0%
same,%Inh,NEK3,5%
same,%Inh,NEK4,0%
same,%Inh,NEK5,0%
same,%Inh,NEK6,0%
same,%Inh,NEK7,0%
same,%Inh,NEK9,6%
same,%Inh,NIK,0%
same,%Inh,NIM1,0%
same,%Inh,NLK,0%
same,%Inh,OSR1,7%
same,%Inh,PAK1,13%
same,%Inh,PAK2,12%
same,%Inh,PAK3,0%
NS(=O)(=O)c1cccc(-c2ccc3ncc(N4CCOCC4)nc3c2)c1 [GSK1535721],%Inh,MYO3B,0%
same,%Inh,NDR1,21%
same,%Inh,NDR2,0%
same,%Inh,NEK10,0%
same,%Inh,NEK11,0%
same,%Inh,NEK1,0%
same,%Inh,NEK2,12%
same,%Inh,NEK3,0%
same,%Inh,NEK4,0%
same,%Inh,NEK5,8%
same,%Inh,NEK6,0%
same,%Inh,NEK7,0%
same,%Inh,NEK9,0%
same,%Inh,NIK,0%
same,%Inh,NIM1,0%
same,%Inh,NLK,8%
same,%Inh,OSR1,0%
same,%Inh,PAK1,17%
same,%Inh,PAK2,0%
same,%Inh,PAK3,0%
Cc1nnc(-c2ccc3occ(-c4ccc(C(C)O)cc4)c3c2)o1 (stereo not drawn),%Inh,MYO3B,0%
same,%Inh,NDR1,18%
same,%Inh,NDR2,55%
same,%Inh,NEK10,30%
same,%Inh,NEK11,0%
same,%Inh,NEK1,0%
same,%Inh,NEK2,0%
same,%Inh,NEK3,3%
same,%Inh,NEK4,0%
same,%Inh,NEK5,0%
same,%Inh,NEK6,4%
same,%Inh,NEK7,0%
same,%Inh,NEK9,0%
same,%Inh,NIK,0%
same,%Inh,NIM1,0%
same,%Inh,NLK,2%
same,%Inh,OSR1,25%
same,%Inh,PAK1,14%
same,%Inh,PAK2,16%
same,%Inh,PAK3,23%
COc1ccc(Nc2nccc(N3CCC(NC(=O)Nc4cc(C)ccc4C)C3)n2)cc1 (stereo not drawn) [GSK1379741],%Inh,MYO3B,0%
same,%Inh,NDR1,7%
same,%Inh,NDR2,0%
same,%Inh,NEK10,1%
same,%Inh,NEK11,20%
same,%Inh,NEK1,0%
same,%Inh,NEK2,0%
same,%Inh,NEK3,0%
same,%Inh,NEK4,0%
same,%Inh,NEK5,6%
same,%Inh,NEK6,0%
same,%Inh,NEK7,0%
same,%Inh,NEK9,9%
same,%Inh,NIK,7%
same,%Inh,NIM1,7%
same,%Inh,NLK,35%
same,%Inh,OSR1,1%
same,%Inh,PAK1,7%
same,%Inh,PAK2,0%
same,%Inh,PAK3,0%
NS(=O)(=O)c1cccc(-c2ccc3nccc(-c4cccc(S(N)(=O)=O)c4)c3c2)c1 [GW867253],%Inh,MYO3B,0%
same,%Inh,NDR1,41%
same,%Inh,NDR2,19%
same,%Inh,NEK10,20%
same,%Inh,NEK11,8%
same,%Inh,NEK1,0%
same,%Inh,NEK2,0%
same,%Inh,NEK3,29%
same,%Inh,NEK4,0%
same,%Inh,NEK5,7%
same,%Inh,NEK6,0%
same,%Inh,NEK7,0%
same,%Inh,NEK9,0%
same,%Inh,NIK,32%
same,%Inh,NIM1,0%
same,%Inh,NLK,0%
same,%Inh,OSR1,0%
same,%Inh,PAK1,7%
same,%Inh,PAK2,53%
same,%Inh,PAK3,0%
Cn1ccc2ncnc(Oc3ccc(NC(=O)Nc4ccncc4)c(Cl)c3)c21,%Inh,MYO3B,13%
same,%Inh,NDR1,0%
same,%Inh,NDR2,17%
same,%Inh,NEK10,14%
same,%Inh,NEK11,0%
same,%Inh,NEK1,0%
same,%Inh,NEK2,0%
same,%Inh,NEK3,24%
same,%Inh,NEK4,0%
same,%Inh,NEK5,3%
same,%Inh,NEK6,0%
same,%Inh,NEK7,0%
same,%Inh,NEK9,0%
same,%Inh,NIK,0%
same,%Inh,NIM1,0%
same,%Inh,NLK,0%
same,%Inh,OSR1,0%
same,%Inh,PAK1,16%
same,%Inh,PAK2,2%
same,%Inh,PAK3,0%
COc1cc2ncn(-c3cc(OCc4sccc4Cl)c(C(N)=O)s3)c2cc1OC [GSK448459],%Inh,MYO3B,0%
same,%Inh,NDR1,0%
same,%Inh,NDR2,0%
same,%Inh,NEK10,0%
same,%Inh,NEK11,0%
same,%Inh,NEK1,13%
same,%Inh,NEK2,97.1%
same,%Inh,NEK3,4%
same,%Inh,NEK4,0%
same,%Inh,NEK5,11%
same,%Inh,NEK6,0%
same,%Inh,NEK7,0%
same,%Inh,NEK9,0%
same,%Inh,NIK,22%
same,%Inh,NIM1,30%
same,%Inh,NLK,0%
same,%Inh,OSR1,11%
same,%Inh,PAK1,17%
same,%Inh,PAK2,10%
same,%Inh,PAK3,20%

# Reference: paper PMC5540273 (PLoS ONE, 2017)
